Results as given in PubChem BioAssay (Tox21).
Results filed as inconclusive are left out. The source made the active and inactive calls. The call rests on the fitted dose curve.

Assay: qHTS assay to identify small molecule agonists or antagonists of the thyroid stimulating hormone receptor (TSHR) signaling pathway - wild type cell line counter screen (AID 1259384)
Details: HEK293 wild type, cAMP HTRF counter-screen, stronger effect = higher value; series mostly up to 92.4 µM; cAMP activity change: at the top concentration
Description: U.S. Tox21 Program National Center for Advancing Translational Sciences [NCATS] NIH Chemical Genomics Center [NCGC] U.S. Environmental Protection Agency [EPA] National Institutes of Environmental Health Sciences [NIEHS] National Toxicology Program [NTP] U.S. Food and Drug Administration [FDA] Tox21 Assay Overview: TSHR is the receptor for thyrotropin (thyroid stimulating hormone or TSH), a member of the glycoprotein hormone family. TSH is released by the anterior pituitary gland and is the main regulator of thyroid gland growth and development. Upon binding circulating thyrotropin, a G-protein signal cascade activates adenylyl cyclase and […] cAMP concentration is increased. cAMP is a key second messenger involved extensively in cellular signal transduction pathways associated with the majority of G-protein coupled receptors (GPCRs). The activation of these GPCRs by neurotransmitters, lipids, nucleotides, peptides and hormones results in the activation or the inhibition of plasma membrane-bound adenylate cyclase through heterotrimeric G-proteins. A cell-based TSHR-Hek293 assay can be used to identify TSHR agonists. To eliminate the false positive compounds identified from screening a cell-based TSHR-Hek293 cell line, cAMP assay in a wild type Hek293 cells was used as a counter screening.
Tox21 Assay Protocol Summary: Hek293 cells (wild type) were dispensed at 800 cells/4 uL/well in 1536-well white plates using a Multidrop dispenser. After the assay plates were incubated at a 37 C/5% CO2 incubator for 18 hrs, 23 nL of compounds dissolved in DMSO, positive controls or DMSO only was transferred to the assay plate by a pin tool, followed by 1 ul medium containing Ro20-1724. After 30 min of incubation at room temperature, 2.5 ul/well of cAMP-d2 and 2.5 ul/well of anti-cAMP-cryptate were added respectively into the assay plates using a Flying Reagent Dispenser. The plates were incubated at room temperature for 1 hr. The fluorescence intensity in the plates was measured using an Envision plate reader. Each test compound was measured at 15 concentrations and in triplicates.
On the % scale 0 is the no-effect control and ±100 the full control effect.

**Q.** With `O=C1c2ccccc2Cc2ccccc21` as the compound, how does the “cAMP activity change” value read?
**A.** Its value is 3.78% (inactive).

**Q.** For `CCCCCCCCCCCC(=O)NCCCN(C)C`, which “cAMP activity change” value is on record?
**A.** Its value is 0.0498% (inactive).

**Q.** For `CCCN(CCC)c1c([N+](=O)[O-])cc(C(F)(F)F)c(N)c1[N+](=O)[O-]`, which “cAMP activity change” value is on record?
**A.** Its value is 8.09% (inactive).

**Q.** Which “cAMP activity change” value does the source give for `N/C(=N\N=C\c1ccc(Cl)cc1)N/N=C/c1ccc(Cl)cc1` here?
**A.** Its value is -6.79% [at 42.5 µM] (inactive).

**Q.** Which “cAMP activity change” value does the source give for `O=c1[nH]sc2cc(Cl)ccc12` here?
**A.** The value was 5.87% [at 42.5 µM] (inactive).

**Q.** With `O=C(O)c1cc(O)c2c(c1)C(=O)c1cccc(O)c1C2=O` as the compound, how does the “cAMP activity change” value read?
**A.** Its value is -2.39% (inactive).

**Q.** Which “cAMP activity change” value does the source give for `CCCCCCCCCCCCCC[P+](CCCC)(CCCC)CCCC` (tested in a mixture with another compound) here?
**A.** The value was 0.646% (inactive).

**Q.** With `[O-][n+]1ccccc1SSc1cccc[n+]1[O-]` as the compound, how does the cAMP activity change read?
**A.** Its cAMP activity change is 5.78% [at 18.9 µM] (inactive).

**Q.** For `O=C(Nc1cccc([N+](=O)[O-])c1)c1cc2ccccc2cc1O`, which “cAMP activity change” value is on record?
**A.** Its value is -15.7% (inactive).

**Q.** Which outcome does the source give for `Cc1ccc(O)c(C(C)(C)C)c1` here?
**A.** Its outcome is “inactive”.

**Q.** Which outcome does the source give for `CC(C)(C)CC(C)(C)c1ccc(OCCOCC[N+](C)(C)Cc2ccccc2)cc1` here?
**A.** Its outcome is “inactive”.

**Q.** For `CC(C)(C)NC(=O)[C@@H]1C[C@@H]2CCCC[C@@H]2CN1C[C@@H](O)[C@H](Cc1ccccc1)NC(=O)[C@H](CC(N)=O)NC(=O)c1ccc2ccccc2n1`, which “cAMP activity change” value is on record?
**A.** Its value is -1.34% (inactive).

**Q.** With `CCCCCOc1ccccc1/C(=C\SC)n1ccnc1` as the compound, how does the “cAMP activity change” value read?
**A.** Its value is 1.79% [at 42.5 µM] (inactive).

**Q.** With `Clc1ccccc1C(c1ccccc1)(c1ccccc1)n1ccnc1` as the compound, how does the outcome read?
**A.** The outcome was “inactive”.

**Q.** Which “cAMP activity change” value does the source give for `CN(C)[C@@H]1C(=O)C(C(N)=O)=C(O)[C@@]2(O)C(=O)C3=C(O)c4c(O)ccc(Cl)c4[C@@H](O)[C@H]3C[C@@H]12` here?
**A.** The value was 18.5% [at 42.5 µM] (inactive).

**Q.** For `C=CC(=O)OCCn1c(=O)n(CCOC(=O)C=C)c(=O)n(CCOC(=O)C=C)c1=O`, which “cAMP activity change” value is on record?
**A.** The value was 4.94% (inactive).

**Q.** Which “cAMP activity change” value does the source give for `C[C@H]1[C@H]2CC[C@H]3[C@@H]4CC=C5C[C@@H](N(C)C)CC[C@]5(C)[C@H]4CC[C@]23CN1C` here?
**A.** Its value is 5.23% [at 42.5 µM] (inactive).

**Q.** For `Oc1cccc2cc3cccc(O)c3c(O)c12`, which “cAMP activity change” value is on record?
**A.** Its value is 6.86% (inactive).

**Q.** Which “cAMP activity change” value does the source give for `CN(C)c1ccc(SC#N)cc1` here?
**A.** The value was -8.58% (inactive).

**Q.** Which “cAMP activity change” value does the source give for `NC(=O)C1(N2CCCCC2)CCN(CCCN2c3ccccc3CCc3ccc(Cl)cc32)CC1` here?
**A.** Its value is 2.55% [at 42.5 µM] (inactive).

**Q.** For `NNc1nc(-c2ccccc2)cs1`, which “cAMP activity change” value is on record?
**A.** Its value is -12.9% (inactive).

**Q.** For `Cc1[nH]cnc1C[C@H]1CCc2c(C)c3ccccc3n2C1=O`, which “cAMP activity change” value is on record?
**A.** The value was 2.43% (inactive).

**Q.** With `Cc1ccc(O)c2ncccc12` as the compound, how does the “cAMP activity change” value read?
**A.** The value was 0.373% [at 42.5 µM] (inactive).

**Q.** For `Cc1onc(-c2ccccc2Cl)c1C(=O)N[C@@H]1C(=O)N2[C@@H]1SC(C)(C)[C@@H]2C(=O)O`, which “cAMP activity change” value is on record?
**A.** The value was -4.09% [at 42.5 µM] (inactive).

**Q.** With `O=C(Oc1cccc2cccnc12)c1ccccc1` as the compound, how does the “cAMP activity change” value read?
**A.** Its value is -0.602% [at 42.5 µM] (inactive).

**Q.** For `Cc1onc(-c2c(Cl)cccc2Cl)c1C(=O)N[C@@H]1C(=O)N2[C@@H]1SC(C)(C)[C@@H]2C(=O)O`, which “cAMP activity change” value is on record?
**A.** The value was 5.03% [at 42.5 µM] (inactive).

**Q.** With `COc1ccc(C(=O)/C(Br)=C\C(=O)O)cc1` as the compound, how does the “cAMP activity change” value read?
**A.** Its value is 6.09% (inactive).

**Q.** Which “cAMP activity change” value does the source give for `Cc1cccc(S(=O)(=O)O)c1C` here?
**A.** Its value is -9.3% (inactive).

**Q.** For `Cc1cc(O)c(C(C)(C)C)cc1C(C)(C)C`, which “cAMP activity change” value is on record?
**A.** Its value is -0.353% (inactive).

**Q.** With `NC(=O)CC[C@@H]1NC(=O)[C@H](Cc2ccccc2)NC(=O)[C@H](Cc2ccc(O)cc2)NC(=O)CCSSC[C@@H](C(=O)N2CCC[C@H]2C(=O)N[C@@H](CCCN=C(N)N)C(=O)NCC(N)=O)NC(=O)[C@H](CC(N)=O)NC1=O` as the compound, how does the “cAMP activity change” value read?
**A.** The value was 3.01% [at 42.5 µM] (inactive).

**Q.** Which “cAMP activity change” value does the source give for `CCCCN(CCCC)c1ccc(C(=O)c2ccccc2C(=O)O)c(O)c1` here?
**A.** The value was 6.8% (inactive).

**Q.** Which “cAMP activity change” value does the source give for `O=C(OCC1CO1)C1CCCCC1C(=O)OCC1CO1` (stereo not given) here?
**A.** Its value is -3.92% (inactive).

**Q.** With `OCc1c[nH]c2ccccc12` as the compound, how does the “cAMP activity change” value read?
**A.** The value was -3.64% (inactive).

**Q.** With `O=Cc1cc(O)ccc1Br` as the compound, how does the “cAMP activity change” value read?
**A.** The value was -0.545% (inactive).

**Q.** For `O=C(NO)C1(NS(=O)(=O)c2ccc(Oc3ccc(F)cc3)cc2)CCOCC1`, which “cAMP activity change” value is on record?
**A.** Its value is -0.0157% (inactive).

**Q.** Which “cAMP activity change” value does the source give for `NC(=O)NS(=O)(=O)c1ccc(N)cc1` here?
**A.** The value was 4.57% [at 42.5 µM] (inactive).

**Q.** For `Oc1ccc2cc(SSc3ccc4cc(O)ccc4c3)ccc2c1`, which outcome is on record?
**A.** The outcome was “inactive”.

**Q.** With `CC(C)(C)C(=O)OCOC(=O)C1N2C(=O)CC2S(=O)(=O)C1(C)C` (stereo not given) as the compound, how does the “cAMP activity change” value read?
**A.** Its value is 4.5% [at 42.5 µM] (inactive).

**Q.** For `C=C(C)C(=O)OCC(O)COc1ccc(C(C)(C)c2ccc(OCC(O)COC(=O)C(=C)C)cc2)cc1` (stereo not given), which “cAMP activity change” value is on record?
**A.** The value was 0.222% (inactive).

**Q.** With `C/C=C(\C)C(=O)OCc1ccccc1` as the compound, how does the “cAMP activity change” value read?
**A.** Its value is 0.554% (inactive).
